Experimental data: ChEMBL document CHEMBL4513216, “Probing the Open Global Health Chemical Diversity Library for Multistage-Active Starting Points for Next-Generation Antimalarials” (ACS Infect Dis, 2020)
Out of some 65,000 compounds screened, about 2,100 (3.2%) showed an effect of 50% or more. The median lay at about -52%. Many of the other results were omitted from the sample, so strong results are more common in it than they were.

tested on: Plasmodium falciparum; assay: Screen against P. falciparum Asexual Blood Stage (ABS), at 5uM; format: functional, Dd2; settings: tested at 5 uM

Structure (SMILES)	INHIBITION [%]
CCN(CC)c1ccc2ccc(C(=O)N3CCCCO3)cn12	44.7
CN1CCOC(CNC(=O)COc2ccc(F)cc2F)C1 (stereo unspecified)	-69.6
COc1ccc2c(ccn2CC(=O)NC[C@@H]2CCCN3CCCC[C@H]23)c1	-57.3
O=C1CC[C@H]2[C@H](CCN2c2ncccn2)N1c1ccccc1	-72.8
c1cncc(-c2noc(CNc3ncnc4c3CCNCC4)n2)c1	-88.2
CCS(=O)(=O)N1Cc2ccccc2CC1C(=O)OCc1cc(C)no1 (stereo unspecified)	-132
CCN(Cc1cc(Cl)ccc1OC)Cc1nccn1C	67.2
CC(=O)Nc1ccc(OCc2noc(C(=O)N3CCCCCC3)n2)cc1	-83.9
COCCCNC(=O)CN1CCC(N2CCN(C)C2=O)CC1	-137
C=C1C(C)(C)[C@@H]2CC[C@]1(C(=O)N1CCC(n3cc(CO)nn3)CC1)C2	-90.8
CN(C)C[C@@H]1CCC[C@@H]2CN(c3cccnc3)C[C@@H]21	56.4
O=C(CCCNC(=O)c1cnccn1)Nc1ncc[nH]1	-63.2
CCS(=O)(=O)N1CCc2nc(N3CCCC3)nc(N(C)C)c2CC1	-19.4
CC(=O)N(Cc1ncc(C(C)C)o1)C1CCN(Cc2ccno2)C1 (stereo unspecified)	45.7
O=C([C@@H]1COC[C@H]2CN(C3CCCC3)C[C@H]21)N1CCC(F)CC1	-68.8
O=c1[nH]c(NC2CCCC2)nc2nccc(-c3ccsc3)c12	68.5
O=C(CCNCc1cccc(O)c1)N1CCc2sccc2C1	52.1
O=C(CCc1ccccc1)NCC1CCN(Cc2ccsc2)CC1	19.8
CC(=O)N1CCCC2(C1)CN(C(=O)C1CCCCC1)CCO2 (stereo unspecified)	-104
CCOc1ccc(N(C)Cc2nnc(C)o2)cc1	27.1
Cc1noc(C)c1C(=O)N1CCC(Nc2cccnn2)CC1	-19.3
Oc1cc(C2CCCCN2CC2CC2)nc(-c2ccncc2)n1 (stereo unspecified)	-48.7

Structure (SMILES)	INHIBITION [%]
Cc1cc(NC(=O)NCc2cccnc2OC2CCCC2)n(C)n1	-37
CC(C)N1CCC(CNC(=O)CCc2cc(F)ccc2F)C1 (stereo unspecified)	7.8
Cc1cc(=O)n(CC(=O)NC(C)C)c(Nc2ccc(F)c(C)c2)n1	-47.4
CCN(CC)C1CCN(C(=O)c2cc(-n3cccn3)ccc2Cl)CC1	65.1
COc1ccc(OCc2sc(C3(O)CCCNCC3)nc2C)cc1 (stereo unspecified)	14.8
CC(C)c1nnc2ccc(N3CCCC(C(=O)Nc4nccs4)C3)nn12 (stereo unspecified)	-58
CC(C)CN1CCN(C(=O)CCn2cccn2)CC1	67.8
CS(=O)(=O)NCCCN1CCCCC1c1cc2ccccc2[nH]1 (stereo unspecified)	58.9
CCS(=O)(=O)NCCNCc1ccc(Cl)c2cccnc12	61.5
CN(C)C(=O)c1cnc2n1CCN(Cc1ccc3c(c1)OCO3)C2	24.3
O=C(NCC1CC1)C1CCC2(CCN(C(=O)c3cnccn3)CC2)O1 (stereo unspecified)	-40.1
O=C(NCc1cc[nH]n1)NCC(c1ccccc1)N1CCOCC1 (stereo unspecified)	-82.7
Cc1ncccc1Oc1nccnc1C1CCCN(C(C)C)C1 (stereo unspecified)	-26.3
CC(C)CNC(=O)c1c(-n2cnnn2)sc2c1CCCC2	-47.3
CCCOc1c(Cl)cc(C(=O)N2CCOC23CCN(C)CC3)cc1Cl	-5.1
O=C(Cn1ccnc1)N1C[C@@H]2CC[C@H](Oc3ccc(Cl)cc3)[C@@H]2C1	-41.4
COc1c(CNC2(c3ccc(Cl)cc3)CCC2)c(C)nn1C	60.5
CN(C)CCCn1ccc(-c2cccc(-c3cncnc3)c2)n1	14.5
Cc1nc(CN2CCCC2Cn2cncn2)nc2ccccc12 (stereo unspecified)	-14.5
c1ccc(-c2cnn3cc(CN4CCC5(CCO5)CC4)cnc23)cc1	-302
O=C(NCC1CCN(Cc2cc3ccccc3[nH]2)C1)C1CCCCC1 (stereo unspecified)	8.98
Clc1cccc(N2CCC(NCc3ncc[nH]3)C2)c1 (stereo unspecified)	66.6

Structure (SMILES)	INHIBITION [%]
Cc1ncc(CN(C)Cc2nc3cc(Cl)ccc3n2C)s1	-54.3
Cc1cnc(CN2CCN(c3nc(C)cs3)C(C)C2)cn1 (stereo unspecified)	-48.9
CCOCC1CCN(C(=O)Nc2ccc3c(c2)CCCO3)C1 (stereo unspecified)	-50.7
Cc1noc([C@@H]2C[C@H]3CN(Cc4scnc4C)C[C@H]3O2)n1	-40.7
CC(C)(NCc1cccc(C#N)c1)c1ccc2c(c1)OCO2	51.5
Cc1cc(C(=O)N2CCCC3(COCCN(CCN(C)C)C3)C2)no1 (stereo unspecified)	-49.7
COC[C@]1(O)CCN(C2CCN(c3ccc(Cl)cc3)CC2)CC1(C)C	34.4
CC(C)CC(NCc1cscn1)c1ccccn1 (stereo unspecified)	32.3
CCc1c(C)nc2cc(C3CCN(Cc4cccc(F)c4)C3)nn2c1O (stereo unspecified)	5.05
NC(=O)NC(=O)CCSCc1coc(-c2ccc(F)cc2)n1	-58.5
CCc1ccc(CN2C[C@@H]3OCCN(c4ccnc(N(C)C)n4)[C@@H]3C2)o1	9.71
Cc1nc(-c2ccc(Cl)cc2)n(CC(=O)NC(C)C)c(=O)c1CCO	-186
O=C(NCc1ccco1)c1cccc(C(=O)NCc2ccco2)n1	-31
CSc1ccc(C(CNC(=O)C2CC2)N2CCc3sccc3C2)cc1 (stereo unspecified)	20.6
OC(CNCCn1cccn1)c1ccc(Br)cc1 (stereo unspecified)	-6.84
C[C@@H]1CN(CCOCc2ccccc2)CC[C@@]1(O)C1CCC1	54.7
COc1ccc(C(C)NCc2c[nH]nc2C)cc1Br (stereo unspecified)	20.5
Clc1ccc2cccnc2c1CN1CCCC1Cn1cncn1 (stereo unspecified)	53.7
Cc1nnc(-c2cccc(N3CCC(NC(C)CC(C)C)CC3)c2)s1 (stereo unspecified)	-15.1
Cn1nccc1C(=O)N1CCCN(CCCc2ccccc2)CC1	-14.1
CCNC(=O)[C@@H]1C[C@@H](N)CN1Cc1ccc2cccc(Cl)c2n1	31.4
NCC(=O)N1CCC(c2cccc(Oc3ccccc3)n2)CC1	-20.5
